# Screening data from PubChem.
# The sample as a whole holds a higher share of hits than the screen did.
# LmPK inh: inhibitors of Leishmania mexicana pyruvate kinase. Potency, µM (titrated, usually from 57.5 µM), for inactives: at the top dose activity change, negative = inhibition, most hits filed as inhibitors. Q27686. 290,000 tested, 0.37% active. purified LmPK, Kinase-Glo ATP luminescence, 1 h; active = well fitted curve in the direction sought with a large enough effect; inconclusive = small, poorly fitted or top-dose-only effect, or another doubt; inactive = no such curve, though single readings can be large; an effect the other way counts as inactive or inconclusive; also: potency is read from the fitted curve at half-maximal effect; % is scaled to controls: 0 for no effect and ±100 for the full control effect
# Target sequence (Q27686 whole entry, looked up): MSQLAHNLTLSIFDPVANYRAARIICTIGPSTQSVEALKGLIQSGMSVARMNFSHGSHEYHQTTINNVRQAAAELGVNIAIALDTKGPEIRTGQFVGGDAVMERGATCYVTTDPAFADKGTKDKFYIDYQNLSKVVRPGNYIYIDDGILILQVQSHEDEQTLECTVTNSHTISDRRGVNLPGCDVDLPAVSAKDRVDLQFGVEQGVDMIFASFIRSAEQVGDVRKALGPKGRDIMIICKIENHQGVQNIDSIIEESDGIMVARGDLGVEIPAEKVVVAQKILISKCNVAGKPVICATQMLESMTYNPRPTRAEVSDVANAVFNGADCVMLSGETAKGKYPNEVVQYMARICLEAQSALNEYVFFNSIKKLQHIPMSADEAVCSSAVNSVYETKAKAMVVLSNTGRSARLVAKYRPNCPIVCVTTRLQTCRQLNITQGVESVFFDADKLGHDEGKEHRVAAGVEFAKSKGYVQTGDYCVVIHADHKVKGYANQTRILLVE
#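 Pyruvate kinase activity monitored as ATP production (luciferase luminescence). Conditions: 0.1 nM enzyme, 0.5 mM PEP, 0.1 mM ADP, 1 h, RT; normalized against uninhibited and no-enzyme wells.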
# NS1 function inh: influenza NS1 inhibition. AID 2326. Potency, µM (series often up to 46.1 µM), without a hit: top-dose activity, positive = more growth. 270,000 tested, 0.4% active; also: potency is read from the fitted curve at half-maximal effect; actives are rising curves; nearly all actives have a fitted effect of over 50% in size
#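 Growth recovery, yeast-based: influenza A NS1 expressed in S. cerevisiae causes slow growth, and suppressors are detected by OD600. The parent strain without NS1 is used as positive control.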
# Shiga inhibitor: Shiga toxin inhibition. Vero cells, Shiga toxin protein synthesis inhibition reporter. inhibition, % at 38.7 µM. 290,000 tested, 9.2% active; in the data active = inhibition mostly above about 28%, no sharp cut-off; inactive = mostly below about 43%; also: 0% is about no effect
# TbPYK inhibitor: inhibitors of Trypanosoma brucei pyruvate kinase | Q57TT1 | TbPYK enzyme, Kinase-Glo Plus ATP luminescence, 45 min | Potency, µM (doses to about 76.8 µM), for inactives: at the top dose activity, negative = inhibition, most hits filed as inhibitors | 410,000 tested, 0.12% active | AID 624173; active = well fitted curve in the direction sought with a large enough effect; inconclusive = small, poorly fitted or top-dose-only effect, or another doubt; inactive = no such curve, though single readings can be large; an effect the other way counts as inactive or inconclusive; also: potency is read from the fitted curve at half-maximal effect; % is scaled to controls: 0 for no effect and ±100 for the full control effect; nearly all actives have a fitted effect of over 50% in size
#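 Quantitative HTS: titrated library compounds versus trypanosomal pyruvate kinase in TEA buffer (pH 7.2) containing KCl, MgCl2, BSA and Tween-20. Reactions were initiated with ADP, 130 uM final. Kinase-Glo Plus luminescence was read after 45 min at RT.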
# Cycloheximide cs: affects cycloheximide protein synthesis inhibition readout, counter-screen; cell reporter, cycloheximide protein synthesis inhibition counterscreen; max response, %; 300,000 tested, 12% active; AID 2314; in the data active = max response mostly above about 13%, no sharp cut-off; inactive = mostly below about 14%; also: read at 38.3 µM for the half of the compounds with a filed dose; 0% is about no effect
# SARS PLpro yeast: SARS-CoV PLP inhibition in yeast; AID 485353; Potency, µM (highest dose often 32.9 µM), for the others: at the top dose activity, positive = growth rescue, most hits filed as activators; S. cerevisiae expressing SARS-CoV PLpro, growth rescue; 330,000 tested, 0.19% active; also: potency is read from the fitted curve at half-maximal effect; 0% is about no effect; nearly all actives have a fitted effect of over 55% in size
# * hit, by the source's call; i = inactive; ? = inconclusive; . = no result given; [ ] = remark or other dose. Unless noted, calls follow the shape of the full dose curve.
SMILES,LmPK inh,NS1 function inh,Shiga inhibitor,TbPYK inhibitor,Cycloheximide cs,SARS PLpro yeast
CN(Cc1ccccc1)C(=O)COc1ccc(N(C)S(=O)(=O)c2ccc(F)cc2)cc1,5%,-9%,-1,-15%,-3,2%
COc1ccc(S(=O)(=O)N2CCC(n3c(C(F)(F)F)nc4cccnc43)CC2)cc1OC,.,.,.,1%,.,.
CCCc1ccc(OC(=O)c2sc3ncn(Cc4cccc(F)c4)c(=O)c3c2C)cc1,.,.,.,0%,.,.
COc1ccccc1-c1noc(-c2cccnc2)n1,-21%,-4%,67*,0%,29*,-10%
COc1ccc(NS(=O)(=O)c2c(C)nc3scc(C)n3c2=O)cc1,.,.,.,-1%,.,.
CCC(=O)NCCc1nc2cc(NC(=O)c3cccc(Br)c3)ccc2n1C,.,.,.,0%,.,.
CN(C)c1ccc(NC(=O)c2cccc(N3C(=O)CCC3=O)c2)cc1,2%,-1%,37,1%,21*,5%
Cc1ccc(NC(=O)C2CCCO2)cc1[N+](=O)[O-] (stereo not drawn),-5%,-2%,31,-11%,28*,15%
COc1cc(/C=N/N=C2/NC(=O)C(CC(=O)O)S2)ccc1OCc1ccc(Cl)cc1 (stereo not drawn),?,7%,38,18µM*,20*,28%
CC1CCN(S(=O)(=O)c2ccc3c(c2)N(CC(=O)N2CCN(c4ccccc4)CC2)C(=O)CO3)CC1,.,.,.,5%,.,.
CC(=O)Oc1cc(OC(C)=O)c2c(=O)c(-c3ccc4c(c3)OCCCO4)c(C)oc2c1,-3%,2%,16,9%,8.3*,-4%
CC(=O)Oc1ccc(C(=O)Nc2ccc(C3(C#N)CCCC3)cc2)cc1,-4%,26%,16,1%,12*,-1%
CCN1C(=O)c2ccc(C(=O)Nc3cccc(C(=O)O)c3)cc2C1=O,-9%,0%,48*,-9%,20*,-3%
CCn1c(-c2cc(Br)ccc2O)n[nH]c1=S,.,-19%,.,?,.,.
O=C(Nc1ncccc1O)c1ccc2c(c1)OCO2,.,.,.,-3%,.,2%
Cc1cc(NC(=O)NCc2ccco2)ccc1NC(=O)NCc1ccco1,.,.,.,4%,.,.
Cc1nc(-c2ccccc2)sc1C(N)=O,-4%,-30%,0,4%,15,1%
COc1ccc(OC)c(NC(=O)Nc2ccc(Cl)cc2)c1,4%,-159%,31,0%,10,-16%
CCn1c(CCc2ccccc2)n[nH]c1=S,-15%,5%,13,?,-2,1%
OC(COc1ccc(F)cc1)CN1CCN(c2ccccc2F)CC1 (stereo not drawn),8%,1%,-3,1%,-3,1%
COc1cccc(CNC(=O)C2CCN(C(=O)c3sccc3-n3cccc3)CC2)c1,.,.,.,-3%,.,.
COc1ccc(CNC(=O)CN2C(=O)c3ccccc3C2=O)cc1,-5%,3%,11,2%,8,1%
CCn1c(C)nc2cc(C(=O)N/N=C/c3cccc(OC)c3O)ccc21,1%,-8%,60*,-5%,18,8%
O=C1N=C(N2CCN(c3ccccc3)CC2)SC1Cc1ccccc1 (stereo not drawn),-1%,-7%,32,-3%,14*,-14%
CC/C(=N\NC(=O)c1ccccc1)c1c(O)n(Cc2ccccc2)c(=O)[nH]c1=O,-3%,-5%,54*,8%,57*,-2%
SMILES,LmPK inh,NS1 function inh,Shiga inhibitor,TbPYK inhibitor,Cycloheximide cs,SARS PLpro yeast
Cc1[nH]c2ccccc2c1/C=N/NC(=S)NCc1ccccc1,6%,.,-11,1%,13,1%
COc1cccc(OC)c1C(=O)OCCCOC(=O)c1c(OC)cccc1OC,-10%,-7%,12,4%,-2,0%
COc1ccc(N=C2C(=Nc3ccc(OC)cc3)N(c3ccc(OC)cc3)C(=S)N2c2ccccc2)cc1,7%,-12%,70*,-10%,60*,14%
CCC1OC(C)Cc2[nH][nH]c(=O)c21 (stereo not drawn),.,.,.,1%,.,.
COc1ccc(-c2oc3c(c2-c2cnc(OC)nc2)C(O)CC3)cc1 (stereo not drawn),.,.,.,8%,.,.
O=C(N/N=C/C(Br)=C\c1ccccc1)c1n[nH]c2c1CCC2,-9%,-11%,111*,-1%,64*,-44%
Cn1nnc(-c2ccc(OCc3ccccc3F)cc2)n1,?,2%,94*,-19%,44*,2%
Cc1ccccc1-c1cc(-c2ccccc2O)n[nH]1,-1%,-150%,75*,?,30*,-9%
COc1ccc(C(=O)OC(C)CN2CCN(C)CC2)cc1 (stereo not drawn),1%,6%,36,-2%,12*,0%
CCN(CC)C(=O)C1CCCN(c2ncnc3c2cnn3-c2ccc(Cl)cc2)C1 (stereo not drawn),-7%,-76%,62*,1%,23*,-12%
CCC(C)NC(=O)CC(c1ccccc1)c1cc(C)ccc1O (stereo not drawn),-4%,7%,8,0%,5,0%
O=C(CNC(=O)c1cccc(F)c1)OCC(=O)N1CCCCC1,1%,-1%,51*,-2%,35*,21%
Cc1cc(C)cc(C(=O)NC(CC(N)=O)c2ccc(NCC3CC3)c([N+](=O)[O-])c2)c1 (stereo not drawn),-1%,-9%,5,1%,4,14%
CC1CCCN(C(=O)CNC(=O)c2ccco2)C1 (stereo not drawn),-5%,12%,53*,4%,33*,4%
Cc1cccc(OCC(=O)Nc2cccc3cccnc23)c1C,.,.,.,-6%,.,.
COc1cccc(NC(=O)Nc2cccnc2)c1,-4%,-3%,6,-2%,14*,-1%
CCOC(=O)c1cccc(NC(=O)c2ccc3c(c2)OCO3)c1,-4%,-82%,33*,-5%,21*,-12%
COc1ccc(-c2nc3n(c2C)Cc2ccccc2-3)cc1,-1%,-8%,130*,0%,39*,-1%
CCCn1c(SCC(=O)NCCCN2CCCC2=O)nc2ccccc2c1=O,.,.,.,4%,.,5%
CC(=O)c1sc(-c2ccccc2)cc1N,3%,-4%,35,3%,14,-2%
CC(=O)Nc1nc2c(F)cccc2s1,.,.,.,-14%,.,.
COc1ccc2c3c1OC1C(O)C=CC4[C@@H](C2)NCC[C@]314 (stereo partly drawn),.,.,.,-4%[157 µM],.,.
Cc1cc(C)cc(NC(=O)COC(=O)CCc2ccc(S(=O)(=O)N3CCOCC3)cc2)c1,5%,.,-7,-16%,-1,-1%
CC(=O)c1c(C)[nH]c(C(=O)Nc2ccc(F)cc2F)c1C,0%,-7%,65*,6%,44*,-2%
